Assay results: PMC4336329 (PLoS ONE, 2015)
Hit rate of the full screen: of about 310,000 compounds, about 14,000 (4.5%) showed an effect of 50% or more. Effects have a minus sign here. Shown is part of a subset that was picked to be rich in strong results.

target: human ether-à-go-go-related gene (hERG) potassium channel (human, UniProt Q12809); test: primary screen, population patch clamp on CHO cells stably expressing hERG; higher = less effect of the substance
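Note: peak tail current of the secondary pulse compared with the same well before compound.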

human ether-à-go-go-related gene (hERG) potassium channel, sequence (Q12809 whole entry, looked up): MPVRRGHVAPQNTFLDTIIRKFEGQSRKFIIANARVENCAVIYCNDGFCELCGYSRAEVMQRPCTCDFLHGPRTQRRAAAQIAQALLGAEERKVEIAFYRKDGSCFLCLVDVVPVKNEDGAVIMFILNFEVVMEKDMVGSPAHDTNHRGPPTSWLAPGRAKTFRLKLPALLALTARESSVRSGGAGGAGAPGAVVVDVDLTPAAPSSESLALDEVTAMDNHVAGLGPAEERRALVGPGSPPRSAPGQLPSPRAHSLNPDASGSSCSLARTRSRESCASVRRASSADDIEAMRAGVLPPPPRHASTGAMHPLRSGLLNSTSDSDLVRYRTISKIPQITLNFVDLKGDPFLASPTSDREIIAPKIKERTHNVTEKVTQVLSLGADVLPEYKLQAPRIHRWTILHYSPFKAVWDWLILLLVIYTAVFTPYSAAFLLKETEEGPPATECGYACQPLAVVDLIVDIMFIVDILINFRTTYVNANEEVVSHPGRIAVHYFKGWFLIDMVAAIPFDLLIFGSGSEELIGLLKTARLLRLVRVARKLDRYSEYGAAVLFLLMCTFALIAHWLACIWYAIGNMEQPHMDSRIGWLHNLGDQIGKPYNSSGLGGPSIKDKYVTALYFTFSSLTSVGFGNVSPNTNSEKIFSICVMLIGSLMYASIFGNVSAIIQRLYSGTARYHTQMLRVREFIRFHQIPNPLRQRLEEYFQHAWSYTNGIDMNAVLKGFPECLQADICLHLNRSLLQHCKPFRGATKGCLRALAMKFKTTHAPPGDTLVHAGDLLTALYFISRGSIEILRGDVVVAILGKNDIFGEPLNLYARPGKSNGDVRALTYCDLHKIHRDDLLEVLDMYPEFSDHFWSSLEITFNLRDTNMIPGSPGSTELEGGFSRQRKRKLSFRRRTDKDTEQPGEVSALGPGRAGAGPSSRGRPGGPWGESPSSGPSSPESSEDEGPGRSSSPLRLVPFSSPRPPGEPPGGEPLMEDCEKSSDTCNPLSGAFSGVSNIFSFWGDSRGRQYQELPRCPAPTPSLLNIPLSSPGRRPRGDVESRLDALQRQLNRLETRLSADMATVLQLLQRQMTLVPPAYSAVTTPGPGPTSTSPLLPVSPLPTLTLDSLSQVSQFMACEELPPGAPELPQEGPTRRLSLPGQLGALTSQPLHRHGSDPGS

Row | SMILES | hERG current change (%, negative = inhibition) at 10uM [%]
1 | Cl.OC(CN1CCN(Cc2ccccc2)CC1)c1ccc(F)cc1 (centres unmarked) | -67.9
2 | Cc1sc2ncnc(N3CCN(C(=O)c4ccco4)CC3)c2c1C | -61.8
3 | Oc1cccc(-n2nnnc2SCc2ccccc2F)c1 | 7.33
4 | COC(=O)c1[nH]c(C)c(/C(O)=C2\C(=O)C(=O)N(CCN3CCOCC3)C2c2ccc(C)o2)c1C (centres unmarked) | -6.49
5 | CN(C)S(=O)(=O)c1cc(NC(=O)CN2CCN(c3ccccc3F)CC2)ccc1Cl | 5.43
6 | Cn1nc(-c2ccc(N3CCOCC3)c(NS(=O)(=O)c3ccc(Cl)cc3)c2)c2ccccc2c1=O | -9.74
7 | Cn1c(=O)c2c(nc(NCc3ccc4c(c3)OCO4)n2Cc2ccc(F)cc2)n(C)c1=O | -5.77
8 | S=C(c1ccccc1)N(c1ccccc1)c1ccccc1 | 7.21
9 | Cc1ccc2nc(-c3ccccc3O)c(Nc3ccc4c(c3)OCCO4)n2c1 | 9.98
10 | CCN(CC)CCn1c(=N)n(CC(O)COc2cccc(C)c2)c2ccccc21.Cl (centres unmarked) | -65.2
11 | COc1ccc(OC)c(NC(=O)CSc2nnc(C3CCCCC3)n2N)c1 | -17.4
12 | COc1cccc(N/N=C/c2cccc(Br)c2O)c1 | -11.1
13 | Cc1ccc(S(=O)(=O)NNC(=O)c2sccc2-n2cccc2)cc1 | -21.7
14 | Cc1ccc(-c2cc[n+](Cc3ccccc3)cc2)cc1.[Cl-] | -5.47
15 | CCOC(=O)C[N+](C)(C)CCOC1CC2CCC1(C)C2(C)C.[Cl-] (centres unmarked) | 10.3
16 | CCn1c(SCC(=O)NC2CCCC2)nnc1-c1cccnc1 | 5.55
17 | Cc1nn(C)c(C)c1S(=O)(=O)N(CC(=O)Nc1ccccn1)c1ccc(C(C)C)cc1 | -7.4
18 | CC(=O)c1ccc(NC(=O)Nc2ccccc2)cc1 | -2.03
19 | Cc1cccc(Oc2coc3cc(OC(=O)c4cncc(Br)c4)ccc3c2=O)c1 | -5.03
20 | O=C(NCc1ccccc1)C1CCCN(c2cnccn2)C1 (centres unmarked) | -28.9
21 | COc1ccc(S(=O)(=O)N2CCCC(N(C)CCc3ccccc3)C2)cc1OC (centres unmarked) | -66.5
22 | CCCCn1c2ccc(F)cc2c2nnc(SCCN3CCOCC3)nc21 | -55.4

Row | SMILES | hERG current change (%, negative = inhibition) at 10uM [%]
23 | CCCn1c(N)c(N2CCCCC2)c(=O)n(CC(=O)Nc2ccccc2C)c1=O | 14.6
24 | CCn1cc(C(=O)NCC2CCCO2)c2cc(OC)c(OC)cc2c1=O (centres unmarked) | 19.4
25 | CC(C)(C)NC(=O)CN(Cc1cccs1)C(=O)C1COc2ccccc2O1 (centres unmarked) | -14.7
26 | O=C(CN1CCCCC1)Nc1cc(Cl)ccc1Oc1ccccc1 | 12.5
27 | CC1=C(C(=O)OCc2ccccc2)C(c2ccccc2-c2ccccc2)NC(=O)N1CCCCCC(=O)O (centres unmarked) | -63.1
28 | CCN(CC)Cc1cc2ccccc2c2c1COC2 | -44.1
29 | O=C(NC1C2CC3CC(C2)CC1C3)c1ccc(N2CCNCC2)c([N+](=O)[O-])c1 (centres unmarked) | -18
30 | CC(=O)N(CCc1ccccc1C)Cc1cc2ccc(C)cc2[nH]c1=O | -18.3
31 | CC(C)C1N=C(c2ccc3c(c2)OCO3)CC(c2ccccc2O)N1 (centres unmarked) | -20.5
32 | Cc1nn(C)c(C)c1S(=O)(=O)N(CC(=O)NCCCN1CCC(C)CC1)c1ccc(C(C)C)cc1 | -64.7
33 | COCC(C)n1c(-c2ccc3c(c2)NC(=O)CO3)csc1=Nc1ccc(OC(F)F)cc1 (centres unmarked) | 2.76
34 | Cl.OC(COC(c1ccc(Cl)cc1)c1ccc(Cl)cc1)CN1CCc2ccccc2C1 (centres unmarked) | -61.6
35 | O=C(c1cc([N+](=O)[O-])ccc1N1CCOCC1)N1CCN(S(=O)(=O)c2cc(Cl)ccc2Cl)CC1 | -32.3
36 | O=C(CN1CCN(c2ccc([N+](=O)[O-])cc2)CC1)Nc1ccccn1 | -77.9
37 | CCCCOC(=O)c1ccc(NC(=O)/C=C/c2cccs2)cc1 | -17.1
38 | CCc1ccc(-c2nnn(Cc3nc4ccccc4s3)n2)cc1 | -10.3
39 | COC(=O)c1ccc(NC(=O)CN2CCN(S(=O)(=O)c3ccc(Br)cc3)CC2)cc1 | -31.4
40 | COc1ccc(NC(=O)N2CCCC2)cc1OC | -10.2
41 | C=CCc1ccc(OCC(O)CN2CCc3ccccc3C2)c(OC)c1.Cl (centres unmarked) | -68.8
42 | O=C(CN(C(=O)c1csnn1)c1cccc2ccccc12)NCc1ccccc1 | 0.271
43 | CCc1ccc(OCC(=O)NNC(=O)c2cc(S(=O)(=O)N(C)C)ccc2N2CCCC2)cc1 | -23.4
44 | O=C(Cc1ccc(NC2=NC3CS(=O)(=O)CC3S2)cc1)NCc1ccccc1Cl (centres unmarked) | 6.5
